Records with an inconclusive call do not appear. Values without a mark were called inactive. Activity calls are given as the source filed them. Calls follow the shape of the dose curve; as a rule, active = well fitted activation curve with a large enough effect in the signal ratio in the repeat runs, with a control signal flat (not every such curve was filed as active); inconclusive = weak or mixed curves; inactive = flat fitted curve, though single readings scatter; the % refers to the signal ratio.
% is scaled to controls: 0 for no effect and ±100 for the full control effect.

This assay is described as follows: qHTS assay for small molecule activators of the heat shock response signaling pathway (AID 743210). As to conditions: HeLa HSE-bla reporter, beta-lactamase ratio, 5 h; series mostly up to 62.6 µM; activation: at the top concentration. From the text: U.S. Tox21 Program National Center for Advancing Translational Sciences [NCATS] NIH Chemical Genomics Center [NCGC] U.S. Environmental Protection Agency [EPA] National Institutes of Environmental Health Sciences [NIEHS] National Toxicology Program [NTP] U.S. Food and Drug Administration [FDA] Tox21 Assay Overview: Various chemicals, environmental and physiological stress conditions may lead to the activation of heat shock response/ unfolded protein response (HSR/UPR). There are three heat shock transcription factors (HSFs) (HSF-1, -2, and -4) mediating transcriptional regulation of the human HSR. To identify the compounds that activate HSR signaling, HSE-bla HeLa cell line (Invitrogen, Carlsbad, CA, USA) containing a beta-lactamase reporter gene under the control of the heat shock response elements was used to screen the Tox21 10K compound library.
Tox21 Assay Protocol Summary: The CellSensor HSE-bla HeLa cells (Invitrogen, Carlsbad, CA, USA) were dispensed at 1500 cells/6uL/well into 1536-well black wall/clear bottom plates using a Multidrop combi (Thermo Fisher Scientific, Waltham, MA) dispenser. After the assay plates were incubated at 37 C and 5% CO2 overnight, 23 nL of compounds dissolved in DMSO, positive controls or DMSO only was transferred to the assay plate by a Pintool station (Kalypsys, San Diego, CA). The plates were incubated at 37 C for 5 h. After 1 uL of LiveBLAzerTM B/G FRET substrate was added using a Flying Reagent Dispenser (Beckman Coulter, Indianapolis, IN, USA), the plates were incubated at room temperature for 2.5 h, and fluorescence intensity was measured by an Envision plate reader (PerkinElmer, Shelton, CT).
For `CCCCC(CC)COC(=O)CCCCCCCC(=O)OCC(CC)CCCC` (stereo not given), the outcome was inactive.

On to `O=C(O)c1cc(-c2ccccc2)nc2ccccc12`, for which the “activation” value is -0.756%.

As for `CS(=O)(=O)Nc1ccc([N+](=O)[O-])cc1Oc1ccccc1`, the outcome was inactive.

For the compound `O=C(c1ccc(O)cc1)c1ccc(O)cc1O`, the result was inactive.

On to `CCCCCCC(C)(C)S`, for which the outcome was inactive.

In the case of `Cn1c([N+](=O)[O-])cnc1COC(N)=O`, the result was inactive.

As for `CCc1ccccc1O`, the result was inactive.

Regarding `NCCNCCNCCNCCN`, the outcome was inactive.

As for `CNC[C@H](O)[C@@H](O)[C@H](O)[C@H](O)CO`, the result was inactive.

In the case of `CCCCOCCOCCOC(=O)CCCCC(=O)OCCOCCOCCCC`, the result was inactive.

Take `CS(=O)(=O)c1ccc([C@@H](O)[C@@H](CO)NC(=O)C(Cl)Cl)cc1`: the outcome was inactive.

`CCC(=O)O`: the “activation” value was -0.03% [at 81.1 µM].

Regarding `CC(C)NCC(O)COc1cccc2ccccc12` (stereo not given), the outcome was inactive.

Consider `O=S(=O)(Oc1ccc(Cl)cc1Cl)c1ccccc1`, for which the outcome was inactive.

For `Cc1ccc(C)c(C)c1`, the outcome was inactive.

As for `O=[N+]([O-])c1cccc(Cl)c1`, the result was inactive.

Consider `CCOC(=O)[C@H](CCc1ccccc1)N[C@@H](C)C(=O)N1Cc2ccccc2C[C@H]1C(=O)O`, for which the “activation” value was 1.61% [at 81.1 µM].

Turning to `CCCCC/C=C\C/C=C\CCCCCCCC(=O)OC`, the “activation” value is 0.0165%.

As to `O=c1c(-c2ccc(O)cc2)coc2cc(O)ccc12`, the “activation” value is 3.41%.

In the case of `CCC(C)C=O` (stereo not given), the result was inactive.

Consider `CCCCOCCO`, for which the outcome was inactive.

As for `NC(=O)NNc1ccccc1`, the result was inactive.

As to `CN(CCOc1ccc(CC2SC(=O)NC2=O)cc1)c1ccccn1` (stereo not given), the outcome was inactive.

For the compound `C=CC(=O)OCCCCCCCC(C)C`, the outcome was inactive.

Consider `CCCCCCCCCCCCOCC1CO1` (stereo not given), for which the result was inactive.

Take `OCC1CCCO1` (stereo not given): the outcome was inactive.

`CC1(C)O[C@@H]2C[C@H]3[C@@H]4C[C@H](F)C5=CC(=O)CC[C@]5(C)[C@H]4[C@@H](O)C[C@]3(C)[C@]2(C(=O)CO)O1`: the outcome was inactive.

For the compound `C[C@@H](O)[C@H]1C(=O)N2C(C(=O)O)=C(S[C@@H]3CN[C@H](C(=O)N(C)C)C3)[C@H](C)[C@H]12`, the outcome was inactive.

Consider `CCCCC(CC)C(=O)OCCOCCOCCOC(=O)C(CC)CCCC` (stereo not given), for which the result was inactive.

In the case of `CCCCCCCCCCC=CC1CC(=O)OC1=O` (stereo not given), the result was inactive.

In the case of `CC1=C(CC(=O)O)c2cc(F)ccc2/C1=C\c1ccc(S(C)=O)cc1` (stereo not given), the result was inactive.

On to `O=[N+]([O-])C(CO)(CO)CO`, for which the outcome was inactive.

In the case of `O=C1O[C@H](CO)[C@@H](O)[C@H](O)[C@H]1O`, the outcome was inactive.

For the compound `C[C@@H]1O[C@@H](OC[C@H]2O[C@@H](Oc3c(-c4ccc(O)c(O)c4)oc4cc(O)cc(O)c4c3=O)[C@H](O)[C@@H](O)[C@@H]2O)[C@H](O)[C@H](O)[C@H]1O`, the outcome was inactive.

In the case of `CC(=O)[C@@]1(O)CC[C@H]2[C@@H]3CCC4=CC(=O)CC[C@]4(C)[C@H]3CC[C@@]21C`, the outcome was inactive.

Regarding `CC(C)Cc1ccccc1`, the outcome was inactive.

For `OCCOCCOCCOCCO`, the outcome was inactive.

Consider `Nc1c(S(=O)(=O)O)cc(Br)c2c1C(=O)c1ccccc1C2=O`, for which the outcome was inactive.

`Oc1ccc(OCc2ccccc2)cc1`: the result was inactive.

With `CN(C)c1ccc(C(=N)c2ccc(N(C)C)cc2)cc1`, the result was inactive.

The values are drawn from PubChem BioAssay (Tox21).
